HTT ATP protect: qHTS Multiplex Assay to Identify Dual Action Probes in a Cell Model of Huntington: Cytoprotection (ATP); PC12 HTT-Q103 induced, cytoprotection, ATP luminescence, 40 h; Potency, µM (series often up to 56.4 µM), inactives show cytoprotection (ATP increase), usual class: activators; 230,000 compounds, 0.14% hits; AID 1471, 2008; also: potency is read from the fitted curve at half-maximal effect; % of control where 0% means no effect; nearly all actives have a fitted effect of over 45% in size
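Stable PC12 Q103-GFP cells in serum-supplemented, phenol red-free DMEM; induction by tebufenozide at 100 nM final; compound dose series; cell viability quantified luminescently from ATP.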
NPSR antag: qHTS Assay for Antagonists of the Neuropeptide S Receptor: cAMP Signal Transduction | Q6W5P4 | CHO-NPSR cells, cAMP TR-FRET, antagonist mode | Potency, µM (doses to about 38.3 µM), for the others: top-dose activity change, negative = inhibition, most hits filed as inhibitors | 220,000 compounds, 1% hits; also: potency is read from the fitted curve at half-maximal effect; % is scaled to controls: 0 for no effect and ±100 for the full control effect; nearly all actives have a fitted effect of over 50% in size
CBFb RUNX1 block: qHTS Assay for Compounds Blocking the Interaction Between CBF-beta and RUNX1 for the Treatment of Acute Myeloid Leukemia; Runt-related transcription factor 1 (Homo sapiens) + Core-binding factor subunit beta …; AlphaScreen CBFb-His/RUNX1-biotin binding, biochemical; Potency, µM (top dose mostly 59.8 µM), without a hit: at the top dose activity, negative = inhibition, actives largely listed as inhibitors; 230,000 tested, under 10 active; AID 1477, 2009; also: % of control where 0% means no effect
Target sequence (Q01196 whole entry, looked up): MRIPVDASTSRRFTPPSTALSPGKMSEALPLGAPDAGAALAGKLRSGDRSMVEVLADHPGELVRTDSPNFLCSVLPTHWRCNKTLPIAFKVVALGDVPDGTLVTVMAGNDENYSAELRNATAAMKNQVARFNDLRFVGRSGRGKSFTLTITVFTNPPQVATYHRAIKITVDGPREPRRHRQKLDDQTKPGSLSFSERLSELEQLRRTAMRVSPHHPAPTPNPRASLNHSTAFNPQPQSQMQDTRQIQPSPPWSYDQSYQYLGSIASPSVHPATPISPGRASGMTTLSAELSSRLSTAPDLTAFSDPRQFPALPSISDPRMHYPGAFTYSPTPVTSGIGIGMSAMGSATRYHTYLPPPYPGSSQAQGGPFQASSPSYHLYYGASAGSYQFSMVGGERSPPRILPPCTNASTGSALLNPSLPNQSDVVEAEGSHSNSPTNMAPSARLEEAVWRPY
Target sequence (Q13951 whole entry, looked up): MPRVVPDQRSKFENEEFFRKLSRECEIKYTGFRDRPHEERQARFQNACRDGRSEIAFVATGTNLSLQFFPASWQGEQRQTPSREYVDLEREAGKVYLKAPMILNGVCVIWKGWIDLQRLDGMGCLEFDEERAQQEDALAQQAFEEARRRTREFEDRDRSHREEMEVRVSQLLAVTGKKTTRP
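Inhibition was taken as any reduction in AlphaScreen signal from the CBF-beta–RUNX1 pair (His and biotin tags, 30 nM each), measured after compound (15 min) and bead (90 min) incubations at room temperature.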
MBNL1-CUG inh: qHTS Assay for Inhibitors of MBNL1-poly(CUG) RNA binding. 280,000 compounds, 0.036% hits. TR-FRET MBNL1-His/biotin-(CUG)12 binding, 665/545 ratio. Potency, µM (titrated, usually from 57.5 µM), for inactives: top-dose activity change, negative = inhibition, actives largely listed as inhibitors. Muscleblind-like protein 1 (Homo sapiens), Q9NR56. AID 2675, 2010; active = well fitted inhibition curve with a large enough effect in the signal ratio, with a control signal flat, not every such curve was filed as active; inconclusive = small, poorly fitted or top-dose-only effect, or effect the other way, or a change in a side signal; inactive = no such curve, though single readings can be large or run the other way; the % refers to the signal ratio; also: potency is read from the fitted curve at half-maximal effect; % is scaled to controls: 0 for no effect and ±100 for the full control effect
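TR-FRET between His-tagged MBNL1 and biotin-(CUG)12 RNA, detected with Tb anti-His antibody (0.055 ng/ul) and streptavidin-XL665 (5 nM), 60 min at room temperature. Compounds titrated 92 nM to 58 uM; 665/545 nm ratio normalized to buffer and complex controls.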
Lamin A splicing: qHTS Assay for Modulators of Lamin A Splicing; HeLa LMNA splicing GFP/RFP minigene ratio, 48 h; Potency, µM (top dose mostly 46.1 µM), for the others: at the highest dose ratio change, negative = inhibition, usual class: inhibitors; 200,000 compounds, 0.01% hits; AID 1487, 2009; active = well fitted inhibition curve with a large enough effect in the signal ratio, with a control signal flat, not every such curve was filed as active; inconclusive = small, poorly fitted or top-dose-only effect, or effect the other way, or a change in a side signal; the % refers to the signal ratio; also: potency is read from the fitted curve at half-maximal effect; % is scaled to controls: 0 for no effect and ±100 for the full control effect
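S3 HeLa cells stably expressing lamin A-EGFP splicing minigene plus DsRed2, 600 cells/well, 48 h compound exposure at 37C. Laser-scanning cytometry; analysed as GFP (500-530 nm)/RFP (575-640 nm) total intensity ratio; 0.5% DMSO vehicle.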
HTT aggregate: qHTS Multiplex Assay to Identify Dual Action Probes in a Cell Model of Huntington: Aggregate Formation (GFP); Potency, µM (doses to about 46.1 µM), for inactives: at the highest dose activity change, negative = inhibition, most hits filed as inhibitors; PC12 HttQ103-GFP aggregates, Acumen cytometry, 40 h; AID 1688, 2009; 220,000 compounds, 1.1% hits; also: potency is read from the fitted curve at half-maximal effect; % is scaled to controls: 0 for no effect and ±100 for the full control effect; nearly all actives have a fitted effect of over 60% in size
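Huntingtin Q103 exon 1–GFP aggregates in induced PC12 cells (100 nM tebufenozide) were quantified by cytometry from lysates, with compounds dosed in titration.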
* = called active by the depositor; ? = inconclusive; · = no result given; [ ] = another dose, or the depositor's remark. In the library only some 1.1% were active in any assay of this set; here they are far more common. Unless noted, calls follow the shape of the dose curve; as a rule, active = well fitted curve in the direction sought with a large enough effect; inconclusive = small, poorly fitted or top-dose-only effect, or another doubt; inactive = no such curve, though single readings can be large; an effect the other way counts as inactive or inconclusive.

SMILES | HTT ATP protect | NPSR antag | CBFb RUNX1 block | MBNL1-CUG inh | Lamin A splicing | HTT aggregate
CC(=O)c1ccccc1OCCn1nnc(-c2ccc(C)cc2)n1 | 2.1%[10 µM] | 0.8%[46.1 µM] | ? | 0.5% | ? | 20µM*
CCCNC(=O)Cn1c(=O)/c(=C\c2ccc(-c3ccc([N+](=O)[O-])cc3)o2)s/c1=C\C(=O)C(C)(C)C | 19.9%[10 µM] | -7.5% | -0.7% | · | ? | 14.1µM*
C=CCc1cccc(CNc2nc3ccccc3n2C(C)C)c1O | -64.8% | ? | 3.8% | -8.4% | ? | 17.8µM*
CCOC(=O)CCCNC(=O)N1CCc2nc(-c3ccccc3)c3c(c2C1)CO[C@@H](C)C3 | -32.0%[10 µM] | · | 18.1%[13.1 µM] | · | -9.3%[9.22 µM] | ·
CC[C@H](C)N | · | · | 4.4% | · | · | ·
Cc1ccc(S(=O)(=O)C(CNC(=O)C(=O)NCCc2ccc(Cl)cc2)c2cccs2)cc1 (configuration not stated) | · | · | · | · | 5.0%[46 µM] | ·
NCCCCCc1cnc[nH]1 | 0.794µM* | · | -11.4% | · | · | ·
Cc1nc2ccccc2n1C(=O)c1ccccc1[N+](=O)[O-] | · | 9.3%[46.1 µM] | -0.9% | 24.0% | -6.3% | 0.141µM*
Cc1ccc(C[C@H](Cc2nc3ccccc3[nH]2)c2nc3ccccc3[nH]2)cc1 | -9.1% | · | · | · | · | ·
C1=Nc2ccccc2CN1c1ccccc1 | -1.7%[0.074 µM] | 16.4% | -6.2% | -11.4% | 6.0% | -4.6%
O=C(CSCc1nc2ccccc2[nH]1)N1CCN(c2cccc(Cl)c2)CC1 | -32.1% | -11.3%[46.1 µM] | -5.9% | -10.2% | ? | 25.1µM*
Clc1ccc(CSc2nnc(-c3ccncc3)o2)cc1 | -1.0% | -11.3%[46.1 µM] | 5.9% | -1.1% | ? | 10µM*
CN(C)S(=O)(=O)c1ccc(N2CCN(S(=O)(=O)c3ccc(F)cc3)CC2)c(Cl)c1 | -22.4%[10 µM] | -18.8%[46.1 µM] | 2.8% | -3.0% | ? | 10µM*
Cc1cccc(/C=N\NC(=O)c2ccc(Cl)cc2)c1O | -82.1%[10 µM] | -9.3% | -4.1% | -9.4% | ? | 0.447µM*
COc1ccccc1-c1cc(-c2ccccc2)nc(SC(C(N)=O)c2ccccc2)c1C#N (configuration not stated) | -5.5% | ? | -1.3% | 59.3% | 10.8% | 11.2µM*
N[C@@H](C(=O)O)[C@@H](CC(=O)O)c1ccc(Cl)cc1 | -25.9% | · | 9.1% | · | · | ·
CCC1CC(/C(C)=N/NC(N)=O)OC1=O (configuration not stated) | -23.2% | 22.5% | 0.5% | -4.9% | · | -5.6%
COc1cccc(Cn2c(CNS(=O)(=O)c3ccc(F)c(Cl)c3)nc3cccnc32)c1 | · | · | · | · | 24.2%[46 µM] | ·
CCOC(=O)CCCCC(=O)c1[nH]c(=O)[nH]c1CSc1nc2ccccc2[nH]1 | -11.6%[10 µM] | 2.1% | -22.4% | ? | -2.0% | -0.6%
COc1ccccc1OCC(=O)c1[nH]c(C)c(C(C)=O)c1C | -26.3% | -9.4%[46.1 µM] | -3.8% | 5.7% | 5.6% | ?
CC(=O)Nc1ccn(C2OC(C(COC(C)=O)NC(=O)C(C)NC(=O)OC(C)(C)C)C(OC(C)=O)C2OC(C)=O)c(=O)n1 (configuration not stated) | · | · | 19.3% | · | · | ·
